Reference: PubChem BioAssay (Tox21)
Some compounds were tested as several samples or in several runs, with calls that do not always agree. Calls of active or inactive are those of the source. Where a call stands in place of a potency, no number is given. Unless noted, calls come from the whole dose curve; as a rule, active = well fitted curve in the direction sought with a large enough effect in the repeat runs; inconclusive = weak or mixed curves; inactive = flat fitted curve, though single readings scatter. Positions of bridges follow the written chain, without caps; N, C: chain ends. Non-standard residues stand in square brackets, D forms with d. Residues, ends and D or L forms follow the SMILES beside them. *: point of attachment. X1 = CC[C@@H](C)[C@@H](N)C1=N[C@H](C(=O)*)CS1; d(aIle) = CC[C@H](C)[C@@H](N)C(=O)O; dOrn = NCCC[C@@H](N)C(=O)O

system: not listed separately; assay: qHTS assay to test for compound auto fluorescence at 460 nm (blue) in HepG2 cells (AID 720687); conditions: autofluorescence 405/460 nm, 1 h; series mostly up to 46 µM
Method in brief: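 HepG2 cells in MEM with 10% FBS, attached overnight at 37 C, were exposed to compound or DMSO for 1 hr at 37 C, 5% CO2. Blue fluorescence was read at 405/460 nm, with triamterene as reference fluorophore.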
Potency is the fitted concentration of half-maximal effect; tags give direction and shape of the fitted curve or compound fluorescence and quenching.

| SMILES | Potency |
| --- | --- |
| CN1[C@@H](CC(=O)c2ccccc2)CCC[C@H]1C[C@H](O)c1ccccc1 | inactive |
| CCN1CCCC1CNC(=O)c1cc(S(=O)(=O)CC)ccc1OC (stereo unspecified) | inactive |
| Nc1nc(NC2CC2)c2ncn([C@@H]3C=C[C@@H](CO)C3)c2n1 | inactive |
| Cc1cc(N)c2ccccc2[n+]1CCCCCCCCCC[n+]1c(C)cc(N)c2ccccc21 | inactive |
| CC[C@@H](C)[C@H](N)C(=O)O | inactive |
| CCCCCCCCCCCCN1CCCC1=O | inactive |
| CC12CCC(C[N+](C)(CCC[N+](C)(C)C)C1)C2(C)C (stereo unspecified) | inactive |
| CC(C)(COP(=O)(O)OP(=O)(O)OC[C@H]1O[C@@H](n2cnc3c(N)ncnc32)[C@H](O)[C@@H]1OP(=O)(O)O)C(O)C(=O)NCCC(=O)NCCS (stereo partly specified) | inactive |
| O=C1c2ccccc2-c2n[nH]c3cccc1c23 | 14.1 µM [fluorescent] (active) |
| CCOC(=O)Cc1ccc(-c2ccccc2)cc1 | inactive |
| CC(=O)O[C@H]1C[C@@H]2CC[C@@H]3[C@H](CC[C@@]4(C)[C@H]3C[C@H]([N+]3(C)CCCCC3)[C@@H]4OC(C)=O)[C@@]2(C)C[C@@H]1[N+]1(C)CCCCC1 | inactive |
| CS(=O)(=O)c1ccc([C@@H](CC2CCCC2)C(=O)Nc2cnccn2)cc1Cl | inactive |
| O=C1c2c(O)cccc2[C@H]([C@@H]2O[C@H](CO)[C@@H](O)[C@H](O)[C@H]2O)c2cc(CO)cc(O)c21 | inactive |
| CC1CCCCN1CCCOC(=O)c1ccccc1 (stereo unspecified) | inactive |
| O=C(O)CCCC/C=C(\c1ccccc1)c1cccnc1 | inactive |
| CC[C@@H](C)[C@@H](N)C1=N[C@H](C(=O)N[C@@H](CC(C)C)C(=O)N[C@@H](CCC(=O)O)C(=O)N[C@@H](C(=O)N[C@@H]2CCCCNC(=O)[C@@H](CC(N)=O)NC(=O)[C@@H](CC(=O)O)NC(=O)[C@@H](Cc3cnc[nH]3)NC(=O)[C@@H](Cc3ccccc3)NC(=O)[C@@H]([C@H](C)CC)NC(=O)[C@@H](CCCN)NC2=O)[C@@H](C)CC)CS1 (X1-LE[d(aIle)][dK][dOrn][dI][dF][dH][dD][dN]; lactam 4-C) | inactive |
| NC(=S)NS(=O)(=O)c1ccc(N)cc1 | inactive |
| CO[C@H]1C[C@@H]2CC[C@@H](C)[C@@](O)(O2)C(=O)C(=O)N2CCCC[C@H]2C(=O)O[C@H]([C@H](C)C[C@@H]2CC[C@@H](O)[C@H](OC)C2)CC(=O)[C@H](C)C=C(C)[C@@H](O)[C@@H](OC)C(=O)[C@H](C)C[C@H](C)/C=C/C=CC=C1C | inactive |
| CC(=O)[C@]1(O)Cc2c(O)c3c(c(O)c2[C@@H](O[C@H]2C[C@H](N)[C@H](O)[C@H](C)O2)C1)C(=O)c1ccccc1C3=O | inactive |
| C=CC[N+]1([C@H]2C[C@H]3[C@@H]4CC[C@H]5C[C@H](O)[C@@H](N6CCOCC6)C[C@]5(C)[C@H]4CC[C@]3(C)[C@H]2OC(C)=O)CCCC1 | inactive |
| CCc1ncnc2cc(OC)c(OC)cc12 | inactive |
| C=CC1=C(C(=O)O)N2C(=O)[C@@H](NC(=O)/C(=N\O)c3csc(N)n3)[C@H]2SC1 (stereo in doubt) | inactive |
| CC(=O)N[C@@H](C=O)[C@H](O)[C@H](O)[C@@H](O)CO | inactive |
| CCCOC(=O)c1ccccc1O | inactive |
| CCCCCCCC/C=C\CCCCCCCC(=O)N(CCO)CCO | inactive |
| Oc1ccc(Cl)cc1C1CCCC1 | inactive |
| Nc1ccc(N)c([N+](=O)[O-])c1 | inactive |
| N#Cc1c(N(CC(=O)O)CC(=O)O)sc(C(=O)O)c1CC(=O)O | inactive |
| N[C@@H](Cc1ccc(O)c(O)c1)C(=O)O | inactive |

target: Glucocorticoid receptor (Homo sapiens) (UniProt P04150); assay: qHTS assay to identify small molecule agonists of the glucocorticoid receptor (GR) signaling pathway (AID 720691; active = well fitted activation curve with a large enough effect in the signal ratio in the repeat runs, not every such curve was filed as active; inconclusive = weak or mixed curves, or effect the other way; inactive = no such curve, though single readings can be large or run the other way; the % refers to the signal ratio); conditions: GR-bla HeLa, beta-lactamase reporter ratio, 18 h; activation: at 62.4 µM (top of the series)
Method in brief: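 Agonist-mode qHTS in HeLa cells stably expressing a glucocorticoid-response-element beta-lactamase reporter. Fluorescence intensity read with FRET substrate (2 h, room temperature) after 18 h compound treatment at 37 C.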

Sequence of Glucocorticoid receptor (Homo sapiens) (P04150 whole entry, looked up): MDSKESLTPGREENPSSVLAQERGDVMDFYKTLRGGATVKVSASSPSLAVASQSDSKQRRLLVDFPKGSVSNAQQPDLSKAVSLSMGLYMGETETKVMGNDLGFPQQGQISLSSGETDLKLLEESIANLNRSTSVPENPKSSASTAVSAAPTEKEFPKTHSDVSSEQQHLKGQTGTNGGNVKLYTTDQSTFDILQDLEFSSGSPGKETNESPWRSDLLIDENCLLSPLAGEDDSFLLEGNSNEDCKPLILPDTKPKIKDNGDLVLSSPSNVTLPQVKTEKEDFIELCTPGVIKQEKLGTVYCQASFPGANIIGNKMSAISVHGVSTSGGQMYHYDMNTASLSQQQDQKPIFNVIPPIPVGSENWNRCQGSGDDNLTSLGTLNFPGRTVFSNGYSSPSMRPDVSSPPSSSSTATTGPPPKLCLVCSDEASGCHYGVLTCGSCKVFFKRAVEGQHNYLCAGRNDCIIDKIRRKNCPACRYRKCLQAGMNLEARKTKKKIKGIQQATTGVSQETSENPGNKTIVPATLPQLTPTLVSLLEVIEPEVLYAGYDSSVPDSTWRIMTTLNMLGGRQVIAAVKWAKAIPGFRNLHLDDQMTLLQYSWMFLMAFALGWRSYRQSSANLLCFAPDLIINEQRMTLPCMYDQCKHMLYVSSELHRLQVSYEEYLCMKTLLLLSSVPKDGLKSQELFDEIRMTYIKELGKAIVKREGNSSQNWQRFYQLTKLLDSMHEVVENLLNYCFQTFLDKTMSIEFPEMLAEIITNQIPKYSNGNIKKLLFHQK

| SMILES | Potency | activation |
| --- | --- | --- |
| CCN1CCCC1CNC(=O)c1cc(S(=O)(=O)CC)ccc1OC (stereo unspecified) | inactive |  |
| Nc1nc(NC2CC2)c2ncn([C@@H]3C=C[C@@H](CO)C3)c2n1 | inactive |  |
| Cc1cc(N)c2ccccc2[n+]1CCCCCCCCCC[n+]1c(C)cc(N)c2ccccc21 | inactive |  |
| CC[C@@H](C)[C@H](N)C(=O)O | inactive |  |
| CC(=O)O[C@H]1C[C@@H]2CC[C@@H]3[C@H](CC[C@@]4(C)[C@H]3C[C@H]([N+]3(C)CCCCC3)[C@@H]4OC(C)=O)[C@@]2(C)C[C@@H]1[N+]1(C)CCCCC1 | inactive |  |
| O=C1c2c(O)cccc2[C@H]([C@@H]2O[C@H](CO)[C@@H](O)[C@H](O)[C@H]2O)c2cc(CO)cc(O)c21 |  | 14.2% [inconclusive] (active) |
| CC1CCCCN1CCCOC(=O)c1ccccc1 (stereo unspecified) | inactive |  |
| CC(=O)[C@]1(O)Cc2c(O)c3c(c(O)c2[C@@H](O[C@H]2C[C@H](N)[C@H](O)[C@H](C)O2)C1)C(=O)c1ccccc1C3=O | 23.9 µM [inconclusive] (active) |  |
| N=C(N)n1cccn1 | inactive |  |
| C=CC[N+]1([C@H]2C[C@H]3[C@@H]4CC[C@H]5C[C@H](O)[C@@H](N6CCOCC6)C[C@]5(C)[C@H]4CC[C@]3(C)[C@H]2OC(C)=O)CCCC1 | inactive |  |
| CCc1ncnc2cc(OC)c(OC)cc12 | inactive |  |
| CNCC(=O)N[C@@H](CCCN=C(N)N)C(=O)N[C@H](C(=O)N[C@@H](Cc1ccc(O)cc1)C(=O)N[C@H](C(=O)N[C@@H](Cc1cnc[nH]1)C(=O)N1CCC[C@H]1C(=O)N[C@@H](C)C(=O)O)C(C)C)C(C)C | inactive |  |
| CCCOC(=O)c1ccccc1O | inactive |  |
| CC(C)(S)C(=O)N[C@@H](CS)C(=O)O | inactive |  |
| O=C(O)/C=C/C(=O)Nc1ccc(S(=O)(=O)Nc2nccs2)cc1 | inactive |  |
| N[C@@H](Cc1ccc(O)c(O)c1)C(=O)O | inactive |  |
| CC(C)c1ccc2sc3ccccc3c(=O)c2c1 | inactive |  |
